Screens (PubChem BioAssay)
Hits are enriched below; roughly 5.6% of the tested compounds scored in any of these assays.
PKM2 activator = qHTS Assay for Activators of Human Muscle isoform 2 Pyruvate Kinase | purified PKM2, Kinase-Glo ATP luminescence, activation; response scale: 0% is enzyme alone, no compound | Potency, µM (top dose mostly 57.5 µM), for the others: at the highest dose activation, usual class: activators | 260,000 tested, 0.34% active | AID 1631, 2009; note: potency is the fitted concentration of half-maximal effect; nearly all actives have a fitted effect of over 55% in size
Target sequence (P14618 whole entry, looked up, canonical isoform): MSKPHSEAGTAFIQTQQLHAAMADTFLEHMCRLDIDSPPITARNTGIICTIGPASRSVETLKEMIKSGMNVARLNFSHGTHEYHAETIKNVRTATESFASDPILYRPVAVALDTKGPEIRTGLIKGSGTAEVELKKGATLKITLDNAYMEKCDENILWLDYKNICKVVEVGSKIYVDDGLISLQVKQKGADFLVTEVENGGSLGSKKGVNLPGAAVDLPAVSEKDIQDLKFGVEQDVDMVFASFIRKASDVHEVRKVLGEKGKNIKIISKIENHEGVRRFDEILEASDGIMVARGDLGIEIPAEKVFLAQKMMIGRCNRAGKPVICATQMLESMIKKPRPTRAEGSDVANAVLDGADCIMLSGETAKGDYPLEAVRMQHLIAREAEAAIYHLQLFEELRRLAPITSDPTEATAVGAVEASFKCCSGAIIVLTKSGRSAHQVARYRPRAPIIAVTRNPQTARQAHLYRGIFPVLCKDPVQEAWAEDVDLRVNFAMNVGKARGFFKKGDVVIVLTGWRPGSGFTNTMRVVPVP
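Purified hPK-M2 (>95%) run at intermediate activity with 0.1 mM ADP and 0.5 mM PEP in 50 mM imidazole pH 7.2, KCl, MgCl2; 1 h room temperature. ATP formed read by Kinase-Glo luminescence; normalized to uninhibited and no-enzyme controls.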
Six1-Eya2 inh = qHTS Assay for Inhibitors of the Six1/Eya2 Interaction; AlphaScreen GST-Six1/His-Eya2 binding, biochemical; hits give low values; activity change, % (no concentration beside the values); 360,000 tested, 0.56% active; AID 651725, 2012; in the data active = activity change below about -65%; inconclusive = mostly about -30% to -63%
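AlphaScreen luminescence read after one hour at 37 °C in darkness. Pin-transferred compounds met GST-Six1 and His-Eya2 protein (5X stock 250 nM/500 nM) plus glutathione donor and Ni-chelate acceptor beads (5X, 50 ug/mL).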
Gal4-VP16 FLuc = VP16 counterscreen qHTS for inhibitors of ROR gamma transcriptional activity; Potency, µM (titrated, usually from 53.6 µM), for inactives: at the highest dose activity, negative = inhibition, usual class: inhibitors; 310,000 tested, 3.5% active; Drosophila S2 Gal4-VP16 UAS-luciferase, luminescence, 20 h; AID 2546, 2010;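 note: Gal4-VP16 expression switched on by copper sulfate through the metallothionein promoter; potency is the fitted concentration of half-maximal effect; nearly all actives have a fitted effect of over 50% in size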
CtBP-E1A inh = qHTS Assay for Inhibitors of the CtBP/E1A Interaction | CtBP / adenovirus E1A interaction (AlphaScreen) | AlphaScreen GST-E1A/His-CtBP binding, 1536-well; hits give low values | activity change, % (test concentration not listed) | 340,000 tested, 0.49% active | AID 651724, 2012; in the data active = activity change below about -65%; inconclusive = mostly about -30% to -63%
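Homogeneous bead-based format: GST-tagged E1A captured on glutathione donor beads, His-tagged CtBP on nickel acceptor beads; compounds precede bead addition by 2 h at 37 °C.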
RORg inh = qHTS for inhibitors of ROR gamma transcriptional activity; AID 2551, 2010; Drosophila S2 Gal4-RORgamma UAS-luciferase reporter, 20 h; Nuclear receptor ROR-gamma (Mus musculus), P51450; Potency, µM (doses to about 53.6 µM), for inactives: at the highest dose activity change, negative = inhibition, usual class: inhibitors; 310,000 tested, 5.4% active; note: potency is the fitted concentration of half-maximal effect; nearly all actives have a fitted effect of over 60% in size
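Drosophila Schneider cells stably carrying a metallothionein-driven Gal4 DBD–ROR gamma fusion and a UAS-Photinus luciferase reporter were exposed to compound for 1 hr, then induced with copper sulfate (700 uM final) for 20 hr at ambient temperature before luminescence reading.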
* marks the source's active call; other numbers are inactive results; u = inconclusive; x = no result given; [ ] = another dose, or the depositor's remark. Unless noted, calls come from the whole dose curve; as a rule, active = well fitted curve in the direction sought with a large enough effect; inconclusive = small, poorly fitted or top-dose-only effect, or another doubt; inactive = no such curve, though single readings can be large; an effect the other way counts as inactive or inconclusive. % is set by controls: 0 for no effect and ±100 for the full control effect.

SMILES	PKM2 activator	Six1-Eya2 inh	Gal4-VP16 FLuc	CtBP-E1A inh	RORg inh
COC(=O)N/N=C/c1cn(CCOc2ccccc2)c2ccccc12	-7.4%	-3.2	17.0%	-9.4	u
O=C(Nc1cccc(C(F)(F)F)c1)c1csc([C@H]2C[C@H](O)[C@@H](CO)O2)n1	x	3.8	x	-16.2	x
Cc1ccc(C(=O)N/N=C\c2ccc3c(c2)OCO3)cn1	7.9%	2.8	-7.7%	-2.9	-19.8%
CC1=NN(C(=O)c2ccncc2)C(=O)C1N=Nc1ccc2ccccc2c1 (stereo not drawn)	x	-0.2	x	0.0	x
O=S(=O)(CCc1ccccc1)c1nc2ccccc2s1	x	x	-9.4%	x	-31.9%
CCOC(=O)c1ccccc1NC(=O)CSc1nc2[nH]ncc2c(=O)[nH]1	x	4.9	x	3.3	x
O=C(/C=C\Nc1cccc(F)c1)c1ccc2c(c1)OCO2	-11.5%	8.5	10µM*	1.9	u
O=C1c2sc3nc4n(c(=O)c3c2CCC1Br)CCCCC4 (stereo not drawn)	23.2%	-2.7	20µM*	4.6	10µM*
CCSc1nnc(NC(=O)C(CC)(C(F)(F)F)C(F)(F)F)s1	2.5%	-1.3	15.8µM*	2.0	10µM*
COc1ccccc1-c1c(-c2ccc(OCC(=O)NN)cc2O)n[nH]c1C(F)(F)F	-8.4%	0.6	11.2µM*	5.1	-25.5%
CS(=O)(=O)N1CCC(Oc2cccc(C(=O)NCCCC3CCCC3)c2)CC1	x	-9.2	x	5.1	x
NC(=O)c1ccc2c(=O)n3c(-c4cc(Cl)c(N)c(Cl)c4)csc3nc2c1	3.0%	-75.2*	-2.1%	-76.1*	-10.3%
CCc1c(C)nc2c(-c3ccccc3)c[nH]n2c1=O	5.1%	-9.6	x	-19.4	x
Cc1ccc(C(=O)NC(=S)N2CCCC2)cc1	-1.2%	3.2	5.01µM*	-20.8	0.891µM*
CC1CCCC(NC(=S)Nc2cccc(S(=O)(=O)N(C)C)c2)C1C (stereo not drawn)	9.4%	-5.4	u	-0.7	12.6µM*
CNc1cncc(-c2cccc(C(C)=O)c2)n1	x	-3.5	x	-26.2	x
COc1cc2c(cc1OC)CN(C1CCC(C)CC1)CC2 (stereo not drawn)	3.1%	-1.8	x	6.6	x
COCCCNC(=S)NNC(=S)Nc1cccc(Cl)c1	-17.7%	6.3	5.8%	x	-28.6%
COc1ccc(C(=O)CSc2cc(C)nc3nc(C)nn23)cc1OC	17.3%	-0.2	u	7.0	15.8µM*
C[C@H](CO)N1C[C@H](C)[C@@H](CN(C)C(=O)Nc2ccccc2)Oc2ccc(NC(=O)CCC(F)(F)F)cc2C1=O	x	-2.5	x	-7.1	x
COC(=O)c1ccccc1NC(=S)NC(=O)COc1ccccc1Cl	-0.5%	7.6	u	5.5	10µM*
CC(/C=C/c1ccc2c(c1)OCO2)=N\NC(=O)c1ccccc1	-2.2%	-2.2	15.8µM*	9.5	5.62µM*
CCNC(=S)Nc1cc(Cl)ccc1Oc1ccccc1	-2.8%	-1.0	10µM*	-2.3	4.47µM*
COc1ccccc1-c1nnc(NC(=O)C2=COCCO2)o1	-7.2%	-24.3	2.82µM*	-11.2	2.24µM*
CS(=O)(=O)N1CCN(c2ccc([N+](=O)[O-])c(NCc3ccccc3)c2)CC1	5.8%	-20.7	-7.3%	-11.4	26.1%
SMILES	PKM2 activator	Six1-Eya2 inh	Gal4-VP16 FLuc	CtBP-E1A inh	RORg inh
CCCCCCCCCCCCCCCC(=O)N[C@H](CN1CCOCC1)[C@H](O)c1ccccc1	x	x	-3.1%	x	-23.4%
COCCN(CC(=O)Nc1cccc(C)c1C)C(=O)c1oc2c(Cl)cccc2c1C	x	-0.3	x	-2.5	x
CCOc1ccc2c(c1)nc(SCC(=O)c1ccc(Br)s1)n2C	18.1%	-0.6	u	-12.1	14.1µM*
O=C(CN1C(=O)c2ccccc2S1(=O)=O)c1ccc(F)c(F)c1	-2.9%	10.1	11.2µM*	2.8	10µM*
O=C(Cc1cccc2ccccc12)N/N=C/C=C/c1cccc([N+](=O)[O-])c1	8.8%	-2.0	u	8.8	12.6µM*
CCN(CC)S(=O)(=O)c1ccc(N/N=C/c2ccc(O)cc2O)nc1	5.9%	-93.5*	u	-94.5*	14.1µM*
C=C(C)COc1ccc(-c2[nH]ncc2Oc2cccc(OC)c2)c(O)c1	-5.4%	-0.5	u	-4.1	6.31µM*
Cc1ccc(/C(N)=N/OC(=O)c2ccc(C)cc2Cl)cc1	-8.8%	14.6	10µM*	4.1	4.47µM*
O=C(c1ccc(Cl)cc1)c1ccc(OCC(=O)N2CCOCC2)cc1	24.0%	-0.8	11.2µM*	-7.2	u
O=C(CCc1ccccc1)N1CCN(S(=O)(=O)c2cccs2)CC1	3.55µM*	3.9	0.7%	13.1	-15.0%
CCN1C(=O)/C(=C2\SC(=S)N(NC(=O)c3ccccc3O)C2=O)c2ccccc21	2.1%	-90.0*	-6.5%	-96.6*	4.6%
CCCCCCCCCCCCCCCCCCOC[C@H](COP(=O)([O-])OCC[N+](C)(C)C)OC(C)=O	x	x	6.2%	x	-2.3%
Nc1nc2n(n1)C(c1cccs1)CC(c1ccccc1)N2 (stereo not drawn)	1.6%	-2.1	-18.3%	-8.9	12.6µM*
O=C(COc1ccc(S(=O)(=O)NCc2ccccc2)cc1Cl)NCc1ccccn1	x	-13.7	1.5%	0.0	-36.9%
OC[C@@H]1CN(Cc2cccs2)C[C@H](n2cnc3c(NC4CCC4)ncnc32)O1	x	0.6	x	8.4	x
c1ccc2c(c1)ccc1nnc(SCc3ccc4c(c3)OCCO4)n12	22.4µM*	-13.2	24.2%	-7.5	u
CCCC(C)NC(=O)c1cccc(Oc2ccccc2)c1 (stereo not drawn)	-4.7%	12.1	-15.1%	25.9	35.5µM*
Cc1cc(/C=N/NC(N)=S)c(C)n1-c1ccc(Cl)c(Cl)c1	-0.4%	-25.2	3.16µM*	-14.4	1.41µM*
O=C(Nc1ncc(Cc2cccc(C(F)(F)F)c2)s1)c1ccc(-c2cccc([N+](=O)[O-])c2)o1	-7.6%	-8.4	4.47µM*	0.4	7.08µM*
COc1ccc(-c2cc(C(=O)N3CCCCCC3)no2)cc1	-1.2%	2.1	-18.7%	2.4	-36.7%
COc1cc2c(cc1OC)-c1cc(NCc3ccccn3)nc(=O)n1CC2	2.8%	-78.4*	-3.8%	u	-6.4%
Cc1ccc(C(=O)CSc2nc(C(C)C)nc3ccccc23)cc1	0.2%	1.8	6.0%	1.4	u
CCCCCCc1ccc(C(=O)CCN(C)C)cc1	x	x	-3.6%	x	x
